Laboratory results as given in PubChem BioAssay AID1159580 (chemical genetic matrix, 2015).
About 2,000 (36%) of roughly 5,500 compounds were called active. Inconclusive results (about 18%) are left out. Rule as the data show it: active = normalized growth mostly below about 0.91 (no sharp cut-off); inconclusive = no clear call, values can overlap the other calls; inactive = mostly above about 0.92. This is one part of the list.

Experiment: chemical genetic growth profiling, strain panel (AID 1159580);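 also: tested at 20 µM; growth read once vehicle control cultures reached saturation at 30 °C; 1 = growth at the plate median or of vehicle wells; lower values mean less growth of the strain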
Conditions: S. cerevisiae deletion strains, growth OD

Measured: normalized growth

COC(=O)C[C@H]1C(C)(C)C2(Cl)O[C@@]34CC2C(=O)[C@]1(C)C3CC[C@]1(C)C4=CC(=O)O[C@H]1c1ccoc1 (stereo not given in full)
inactive: locus YAL013W, strain DEP1, stronger effect = lower value 1.01 | locus YBR021W, strain FUR4, stronger effect = lower value 0.995 | locus YBR229C, strain ROT2, stronger effect = lower value 1 | locus YCL029C, strain bik1, stronger effect = lower value 1.01 | locus YDL035C, strain GPR1, stronger effect = lower value 1.02 | locus YDL074C, strain BRE1, stronger effect = lower value 0.989 | locus YDL101C, strain DUN1, stronger effect = lower value 0.997 | locus YDL134C, strain PPH21, stronger effect = lower value 0.999 | locus YDL185W, strain tfp1, stronger effect = lower value 0.994 | locus YDL192W, strain arf1, stronger effect = lower value 0.99 | locus YDR101C, strain arx1, stronger effect = lower value 0.993 | locus YDR162C, strain NBP2, stronger effect = lower value 0.971 | locus YDR318W, strain mcm21, stronger effect = lower value 1 | locus YDR388W, stronger effect = lower value 0.993 | locus YDR502C, strain sam2, stronger effect = lower value 0.996 | locus YEL061C, strain CIN8, stronger effect = lower value 1 | locus YER110C, stronger effect = lower value 0.993 | locus YER155C, strain BEM2, stronger effect = lower value 1.01 | locus YER167W, strain BCK2, stronger effect = lower value 1.01 | locus YGL078C, strain dbp3, stronger effect = lower value 0.99 | locus YGL086W, strain mad1, stronger effect = lower value 0.989 | locus YGL248W, strain PDE1, stronger effect = lower value 1 | locus YGR078C, strain PAC10, stronger effect = lower value 0.991 | locus YGR135W, strain pre9, stronger effect = lower value 0.976 | locus YGR252W, strain gcn5, stronger effect = lower value 0.966 | locus YHR030C, strain SLT2, stronger effect = lower value 0.999 | locus YHR079C, strain IRE1 (second series), stronger effect = lower value 0.996 | locus YHR094C, strain hxt1, stronger effect = lower value 0.995 | locus YHR129C, strain ARP1, stronger effect = lower value 1 | locus YHR200W, strain rpn10, stronger effect = lower value 0.992 | locus YIL066C, strain RNR3, stronger effect = lower value 1.01 | locus YIL073C, strain SPO22, stronger effect = lower value 1 | locus YIL125W, strain kgd1, stronger effect = lower value 1 | locus YIR030C, strain dcg1, stronger effect = lower value 0.986 | locus YJL095W, strain BCK1, stronger effect = lower value 0.996 | locus YJL134W, strain LCB3, stronger effect = lower value 1.01 | locus YJL168C, strain set2, stronger effect = lower value 0.987 | locus YJL187C, strain SWE1 (second series), stronger effect = lower value 1 | locus YJR075W, strain HOC1, stronger effect = lower value 1.01 | locus YKL009W, strain mrt4, stronger effect = lower value 0.983 | locus YKL068W, stronger effect = lower value 1.01 | locus YKL085W, strain MDH1 (second series), stronger effect = lower value 0.996 | locus YKL085W, strain MDH1, stronger effect = lower value 0.996 | locus YKR001C, strain vps1, stronger effect = lower value 1 | locus YLR039C, strain RIC1, stronger effect = lower value 1.05 | locus YLR058C, strain SHM2, stronger effect = lower value 1 | locus YLR102C, strain apc9, stronger effect = lower value 1 | locus YLR268W, strain sec22, stronger effect = lower value 1 | locus YLR342W, strain FKS1 (second series), stronger effect = lower value 1.02 | locus YLR371W, strain rom2, stronger effect = lower value 0.996 | locus YLR418C, strain cdc73, stronger effect = lower value 0.96 | locus YML016C, strain PPZ1, stronger effect = lower value 1.01 | locus YML032C, strain rad52, stronger effect = lower value 0.995 | locus YML124C, strain tub3, stronger effect = lower value 0.992 | locus YMR078C, strain ctf18, stronger effect = lower value 1.01 | locus YMR223W, strain ubp8, stronger effect = lower value 0.979 | locus YMR307W, strain GAS1, stronger effect = lower value 0.957 | locus YNL067W, strain RPL9B, stronger effect = lower value 1 | locus YNL153C, strain GIM3, stronger effect = lower value 1 | locus YNL233W, strain BNI4, stronger effect = lower value 0.995 | locus YNL250W, strain rad50, stronger effect = lower value 0.995 | locus YNL271C, strain bni1, stronger effect = lower value 0.998 | locus YNL298W, strain CLA4, stronger effect = lower value 0.99 | locus YNL307C, strain MCK1, stronger effect = lower value 0.991 | locus YNR052C, strain pop2, stronger effect = lower value 0.998 | locus YOL006C, strain TOP1, stronger effect = lower value 1.02 | locus YOL012C, strain htz1 0.78 | locus YOL147C, strain pex11, stronger effect = lower value 0.99 | locus YOR061W, strain CKA2, stronger effect = lower value 1.01 | locus YOR069W, strain VPS5, stronger effect = lower value 1 | locus YOR136W, strain idh2, stronger effect = lower value 0.988 | locus YOR144C, strain elg1, stronger effect = lower value 0.995 | locus YOR184W, strain ser1, stronger effect = lower value 1.01 | locus YOR316C, strain cot1, stronger effect = lower value 0.988 | locus YPL241C, strain CIN2, stronger effect = lower value 1 | locus YPR119W, strain clb2, stronger effect = lower value 0.989 | locus YPR141C, strain kar3, stronger effect = lower value 0.997 | locus YPR163C, strain tif3, stronger effect = lower value 0.991 | locus YPR167C, strain met16, stronger effect = lower value 0.991 | strain wtn01, stronger effect = lower value 1.02
